PubChem BioAssay AID1159580 (chemical genetic matrix, 2015)
Where “and” joins values, the source holds several entries; their conditions need not be identical. Equal entries are not always repeated. The campaign covered roughly 5,500 compounds. About 2,000 (36%) were called active. Not shown: some 18% with an inconclusive outcome. No stated cut-off is given here; in the data, active means normalized growth mostly below about 0.91 (no sharp cut-off); inconclusive means no clear call, values can overlap the other calls; inactive means mostly above about 0.92. This is one part of the list.

Experiment: chemical genetic growth profiling, strain panel (AID 1159580);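 further: tested at 20 µM; growth read once vehicle control cultures reached saturation at 30 °C; 1 = growth at the plate median or of vehicle wells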
Conditions: S. cerevisiae deletion strains, growth OD

Measured: normalized growth

COc1ccc(C(=O)c2ccccc2)c(O)c1
inactive: locus YAL013W, strain DEP1, stronger effect = lower value 0.914 | locus YAL021C, strain ccr4, stronger effect = lower value 0.918 | locus YBR021W, strain FUR4, stronger effect = lower value 0.975 | locus YBR229C, strain ROT2, stronger effect = lower value 0.956 | locus YCL029C, strain bik1, stronger effect = lower value 0.92 | locus YDL101C, strain DUN1, stronger effect = lower value 0.963 | locus YDL134C, strain PPH21, stronger effect = lower value 0.949 | locus YDL185W, strain tfp1, stronger effect = lower value 0.908 | locus YDR150W, strain NUM1, stronger effect = lower value 0.934 | locus YEL061C, strain CIN8, stronger effect = lower value 0.939 | locus YGL248W, strain PDE1, stronger effect = lower value 0.944 | locus YGR078C, strain PAC10, stronger effect = lower value 0.859 | locus YHR129C, strain ARP1, stronger effect = lower value 0.936 | locus YIL073C, strain SPO22, stronger effect = lower value 0.75 | locus YJL134W, strain LCB3, stronger effect = lower value 0.945 | locus YJL187C, strain SWE1 (second series), stronger effect = lower value 0.943 | locus YJR043C, strain POL32, stronger effect = lower value 0.879 | locus YJR066W, strain TOR1, stronger effect = lower value 0.835
active: locus YAL026C, strain drs2, stronger effect = lower value 0.74 | locus YAL030W, strain snc1, stronger effect = lower value 0.841 | locus YBL061C, strain skt5, stronger effect = lower value 0.762 | locus YBR009C, strain hhf1, stronger effect = lower value 0.789 | locus YBR023C, strain chs3, stronger effect = lower value 0.807 | locus YBR171W, strain sec66, stronger effect = lower value 0.769 | locus YBR231C, strain swc5, stronger effect = lower value 0.834 | locus YBR279W, strain paf1, stronger effect = lower value 0.854 | locus YCL011C, strain gbp2, stronger effect = lower value 0.78 | locus YCL016C, strain dcc1, stronger effect = lower value 0.792 | locus YCL061C, strain MRC1, stronger effect = lower value 0.791 | locus YCL069W, strain vba3, stronger effect = lower value 0.779 | locus YCR088W, strain abp1, stronger effect = lower value 0.833 | locus YDL005C, strain med2, stronger effect = lower value 0.903 | locus YDL035C, strain GPR1, stronger effect = lower value 0.855 | locus YDL040C, strain nat1, stronger effect = lower value 0.861 | locus YDL074C, strain BRE1, stronger effect = lower value 0.691 | locus YDL192W, strain arf1, stronger effect = lower value 0.808 | locus YDR001C, strain nth1, stronger effect = lower value 0.863 | locus YDR069C, strain doa4, stronger effect = lower value 0.879 | locus YDR101C, strain arx1, stronger effect = lower value 0.868 | locus YDR137W, strain rgp1, stronger effect = lower value 0.451 | locus YDR159W, strain sac3, stronger effect = lower value 0.671 | locus YDR162C, strain NBP2, stronger effect = lower value 0.671 | locus YDR195W, strain ref2 1.16 [resistant] | locus YDR297W, strain sur2, stronger effect = lower value 0.853 | locus YDR318W, strain mcm21, stronger effect = lower value 0.833 | locus YDR334W, strain swr1, stronger effect = lower value 0.859 | locus YDR335W, strain msn5, stronger effect = lower value 0.758 | locus YDR388W, stronger effect = lower value 0.881 | locus YDR392W, strain spt3, stronger effect = lower value 0.43 | locus YDR502C, strain sam2, stronger effect = lower value 0.804 | locus YEL003W, strain gim4, stronger effect = lower value 0.778 | locus YEL037C, strain rad23, stronger effect = lower value 0.841 | locus YEL061C, strain CIN8 (second series), stronger effect = lower value 0.813 | locus YER015W, strain faa2, stronger effect = lower value 0.752 | locus YER016W, strain bim1, stronger effect = lower value 0.862 | locus YER110C, stronger effect = lower value 0.891 | locus YER111C, strain swi4, stronger effect = lower value 0.797 | locus YER155C, strain BEM2 (second series), stronger effect = lower value 0.24 | locus YER155C, strain BEM2, stronger effect = lower value 0.926 | locus YER167W, strain BCK2, stronger effect = lower value 0.837 | locus YFR010W, strain ubp6, stronger effect = lower value 0.888 | locus YGL078C, strain dbp3, stronger effect = lower value 0.911 | locus YGL086W, strain mad1, stronger effect = lower value 0.828 | locus YGL167C, strain pmr1, stronger effect = lower value 0.772 | locus YGL173C, strain kem1, stronger effect = lower value 0.72 | locus YGL227W, strain vid30, stronger effect = lower value 0.84 | locus YGL240W, strain doc1, stronger effect = lower value 0.609 | locus YGL253W, strain hxk2, stronger effect = lower value 0.686 | locus YGR135W, strain pre9, stronger effect = lower value 0.729 | locus YGR229C, strain SMI1, stronger effect = lower value 0.558 | locus YGR252W, strain gcn5, stronger effect = lower value 0.666 | locus YHR013C, strain ard1, stronger effect = lower value 0.757 | locus YHR027C, strain rpn1, stronger effect = lower value 0.87 | locus YHR079C, strain IRE1 (second series), stronger effect = lower value 0.894 | locus YHR079C, strain IRE1, stronger effect = lower value 0.842 | locus YHR094C, strain hxt1, stronger effect = lower value 0.915 | locus YHR142W, strain chs7, stronger effect = lower value 0.541 | locus YHR200W, strain rpn10, stronger effect = lower value 0.861 | locus YIL066C, strain RNR3, stronger effect = lower value 0.827 | locus YIL125W, strain kgd1, stronger effect = lower value 0.898 | locus YIR030C, strain dcg1, stronger effect = lower value 0.906 | locus YJL092W, strain hpr5, stronger effect = lower value 0.827 | locus YJL095W, strain BCK1 (second series), stronger effect = lower value 0.703 | locus YJL095W, strain BCK1, stronger effect = lower value 0.699 and 0.86 | locus YJL115W, strain asf1, stronger effect = lower value 0.869 | locus YJL129C, strain trk1, stronger effect = lower value 0.649 | locus YJL154C, strain vps35, stronger effect = lower value 0.882 | locus YJL164C, strain tpk1, stronger effect = lower value 0.805 | locus YJL166W, strain qcr8, stronger effect = lower value 0.742 | locus YJL168C, strain set2, stronger effect = lower value 0.913
0.755 (active) and 0.874 (inactive): locus YHR030C, strain SLT2, stronger effect = lower value
